The record followed here is the supplement of paper PMC7411054.

SMILES strings stand for the structures. Where only a bound is given, the exact number is not on record here.

Holding throughout (details): treatment time: 24 h
In assay [1] the test system is A549-ACTB-RAB5A. The assay can be described thus: lowest phenotypically active concentration; higher = less potent. In short, it runs like this: (§1)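 Cells from fifteen gene-edited reporter lines (A549, HepG2 and WPMY1) were treated for 24 h at 0.3, 1, 3 or 9 µM and imaged live, four wells per condition. Features were normalised per well to solvent control wells. A condition deviated if ≥3 of 4 wells passed the 95th percentile of control Euclidean distances and was reproducible if its median replicate Pearson correlation beat the 95th percentile of non-replicates; phenotypic activity needed both.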

The subject of assay [2] is A549-CANX-COX4. The assay is described as above. In short, it runs like this: as §1
Assay [3] has as its system A549-GM130-SQSTM1. The assay is described as above. Put shortly: as §1
Assay [4] has as its system A549-TP53BP1-CLTA. Described as above. In short, it runs like this:
as §1

In assay [5] the test system is A549-TUBA1B-RELA. Described as above. In short, it runs like this: as §1
In assay [6] the test system is HepG2-GM130-SQSTM1. The description is as above. In short, it runs like this:
as §1

The subject of assay [7] is A549-ACTB-RAB5A. The assay can be described thus: phenotypically active (imaging signature differs from DMSO and reproducible) at any of 0.3-9 uM (binary (1 = active, 0 = inactive)); higher = active. Put shortly: as §1
In assay [8] the test system is A549-CANX-COX4. The assay is described as above. Put shortly:
as §1

Assay [9] concerns A549-GM130-SQSTM1. The assay is described as above. Put shortly:
as §1

For assay [10], the system named is A549-TP53BP1-CLTA. Described as above. In short, it runs like this:
as §1

For assay [11], the system named is A549-TUBA1B-RELA. The description is as above. Put shortly: as §1
Another assay deals with HepG2-ACTB-RAB5A. The assay is described as above. Put shortly: as §1
Another assay has as its system HepG2-CANX-COX4. The description is as above. Put shortly: as §1
Assay [12] has as its system HepG2-GM130-SQSTM1. The assay is described as above. In short, it runs like this: as §1
For another assay, the system named is HepG2-TP53BP1-CLTA. The description is as above. In short, it runs like this:
as §1

Another assay relates to HepG2-TUBA1B-RELA. The description is as above. Put shortly:
as §1

Another assay deals with WPMY1-CANX-COX4. The assay is described as above. In short, it runs like this: as §1
For another assay, the system named is WPMY1-GM130-SQSTM1. Described as above. In short, it runs like this:
as §1

Another assay concerns WPMY1-TP53BP1-CLTA. The description is as above. In short, it runs like this: as §1
For another assay, the system named is WPMY1-TUBA1B-RELA. The assay is described as above. In short, it runs like this: as §1

Consider `Nc1nc(Cl)nc2c1ncn2[C@H]1C[C@H](O)[C@@H](CO)O1` [cladribine], for which the “lowest phenotypically active concentration” value is 3 µM in the assay with A549-ACTB-RAB5A [1]; 1 µM in the assay on A549-CANX-COX4 [2]; 1 µM in the assay on A549-GM130-SQSTM1 [3]; 3 µM in the assay with A549-TP53BP1-CLTA [4]; 1 µM with A549-TUBA1B-RELA [5]; at most 0.3 µM with HepG2-GM130-SQSTM1 [6]. Moreover, the phenotypically active in the assay on A549-ACTB-RAB5A [7], in the assay on A549-CANX-COX4 [8], in the assay with A549-GM130-SQSTM1 [9], in the assay with A549-TP53BP1-CLTA [10], in the assay with A549-TUBA1B-RELA [11] and with HepG2-ACTB-RAB5A was 1 (active) each time. Moreover, the phenotypically active in the assay on HepG2-CANX-COX4, in the assay on HepG2-GM130-SQSTM1 [12], in the assay on HepG2-TP53BP1-CLTA, in the assay with HepG2-TUBA1B-RELA, with WPMY1-CANX-COX4 and in the assay on WPMY1-GM130-SQSTM1 was 1 (active) in each case. The phenotypically active with WPMY1-TP53BP1-CLTA and with WPMY1-TUBA1B-RELA was 1 (active) throughout.

For `Cc1n[nH]c2ccc(-c3cncc(OC[C@@H](N)Cc4ccccc4)c3)cc12`, the “lowest phenotypically active concentration” value with A549-ACTB-RAB5A [1], in the assay on A549-CANX-COX4 [2], in the assay with A549-GM130-SQSTM1 [3], in the assay with A549-TP53BP1-CLTA [4], with A549-TUBA1B-RELA [5] and in the assay on HepG2-GM130-SQSTM1 [6] was at most 0.3 µM in each case. In addition, the phenotypically active in the assay on A549-ACTB-RAB5A [7], in the assay with A549-CANX-COX4 [8], with A549-GM130-SQSTM1 [9], with A549-TP53BP1-CLTA [10], in the assay on A549-TUBA1B-RELA [11] and in the assay with HepG2-ACTB-RAB5A was 1 (active) throughout. For the same compound, the phenotypically active in the assay with HepG2-CANX-COX4, in the assay with HepG2-GM130-SQSTM1 [12], with HepG2-TP53BP1-CLTA, in the assay with HepG2-TUBA1B-RELA, with WPMY1-CANX-COX4 and in the assay on WPMY1-GM130-SQSTM1 was 1 (active) each time. In addition, the phenotypically active with WPMY1-TP53BP1-CLTA and in the assay on WPMY1-TUBA1B-RELA was 1 (active) each time.

Regarding `O=C(CCCCCCC(=O)Nc1cccnc1)NO` [Pyroxamide], the “lowest phenotypically active concentration” value was 3 µM with A549-ACTB-RAB5A [1]; 3 µM in the assay with A549-CANX-COX4 [2]; 3 µM with A549-GM130-SQSTM1 [3]; 9 µM in the assay on A549-TP53BP1-CLTA [4]; 9 µM in the assay with A549-TUBA1B-RELA [5]; 3 µM in the assay with HepG2-GM130-SQSTM1 [6]. Also, the phenotypically active in the assay with A549-ACTB-RAB5A [7], with A549-CANX-COX4 [8], with A549-GM130-SQSTM1 [9], in the assay with A549-TP53BP1-CLTA [10], in the assay on A549-TUBA1B-RELA [11] and in the assay on HepG2-ACTB-RAB5A was 1 (active) each time. Further, the phenotypically active in the assay with HepG2-CANX-COX4, in the assay with HepG2-GM130-SQSTM1 [12], in the assay with HepG2-TP53BP1-CLTA, with HepG2-TUBA1B-RELA, with WPMY1-CANX-COX4 and in the assay on WPMY1-GM130-SQSTM1 was 1 (active) in each case. Further, the phenotypically active in the assay with WPMY1-TP53BP1-CLTA and in the assay on WPMY1-TUBA1B-RELA was 1 (active) in each case.

In the case of `CC(=O)c1c(C)c2cnc(Nc3ccc(N4CCNCC4)cn3)nc2n(C2CCCC2)c1=O`, the “lowest phenotypically active concentration” value with A549-ACTB-RAB5A [1], with A549-CANX-COX4 [2], in the assay on A549-GM130-SQSTM1 [3], with A549-TP53BP1-CLTA [4], in the assay on A549-TUBA1B-RELA [5] and in the assay on HepG2-GM130-SQSTM1 [6] was at most 0.3 µM in each case. Moreover, the phenotypically active in the assay with A549-ACTB-RAB5A [7], with A549-CANX-COX4 [8], with A549-GM130-SQSTM1 [9], with A549-TP53BP1-CLTA [10], in the assay on A549-TUBA1B-RELA [11] and in the assay with HepG2-ACTB-RAB5A was 1 (active) in each case. In addition, the phenotypically active in the assay on HepG2-CANX-COX4, in the assay on HepG2-GM130-SQSTM1 [12], in the assay with HepG2-TP53BP1-CLTA, in the assay with HepG2-TUBA1B-RELA, in the assay on WPMY1-CANX-COX4 and in the assay on WPMY1-GM130-SQSTM1 was 1 (active) throughout. The phenotypically active in the assay with WPMY1-TP53BP1-CLTA and with WPMY1-TUBA1B-RELA was 1 (active) throughout.

With `N#Cc1c(C2CCNCC2)cc(-c2c(O)cccc2OCC2CC2)nc1N`, the “lowest phenotypically active concentration” value in the assay on A549-ACTB-RAB5A [1], with A549-CANX-COX4 [2], in the assay with A549-GM130-SQSTM1 [3], in the assay with A549-TP53BP1-CLTA [4], in the assay on A549-TUBA1B-RELA [5] and with HepG2-GM130-SQSTM1 [6] was 9 µM each time. Also, the phenotypically active in the assay with A549-ACTB-RAB5A [7], in the assay with A549-CANX-COX4 [8], with A549-GM130-SQSTM1 [9], in the assay on A549-TP53BP1-CLTA [10], in the assay with A549-TUBA1B-RELA [11] and with HepG2-ACTB-RAB5A was 1 (active) throughout. Besides, the phenotypically active in the assay on HepG2-CANX-COX4, with HepG2-GM130-SQSTM1 [12], in the assay with HepG2-TP53BP1-CLTA, in the assay on HepG2-TUBA1B-RELA, in the assay on WPMY1-CANX-COX4 and in the assay on WPMY1-GM130-SQSTM1 was 1 (active) in each case. Further, the phenotypically active with WPMY1-TP53BP1-CLTA and in the assay on WPMY1-TUBA1B-RELA was 1 (active) throughout.

Take `CC(=O)O[C@@]12CO[C@@H]1C[C@H](O)[C@@]1(C)C(=O)[C@H](O)C3=C(C)[C@@H](OC(=O)[C@H](O)[C@@H](NC(=O)OC(C)(C)C)c4ccccc4)C[C@](O)([C@@H](OC(=O)c4ccccc4)[C@H]21)C3(C)C` [Docetaxel]: the “lowest phenotypically active concentration” value with A549-ACTB-RAB5A [1], in the assay on A549-CANX-COX4 [2], in the assay with A549-GM130-SQSTM1 [3], with A549-TP53BP1-CLTA [4], in the assay with A549-TUBA1B-RELA [5] and in the assay with HepG2-GM130-SQSTM1 [6] was at most 0.3 µM throughout. Further, the phenotypically active with A549-ACTB-RAB5A [7], with A549-CANX-COX4 [8], in the assay on A549-GM130-SQSTM1 [9], in the assay on A549-TP53BP1-CLTA [10], in the assay on A549-TUBA1B-RELA [11] and in the assay on HepG2-ACTB-RAB5A was 1 (active) in each case. For the same compound, the phenotypically active in the assay with HepG2-CANX-COX4, in the assay with HepG2-GM130-SQSTM1 [12], in the assay on HepG2-TP53BP1-CLTA, in the assay on HepG2-TUBA1B-RELA, in the assay with WPMY1-CANX-COX4 and in the assay with WPMY1-GM130-SQSTM1 was 1 (active) throughout. Also, the phenotypically active in the assay with WPMY1-TP53BP1-CLTA and with WPMY1-TUBA1B-RELA was 1 (active) throughout.
